Bioassay records deposited in PubChem BioAssay by National Center for Advancing Translational Sciences (NCATS).
An excerpt weighted towards active compounds, which were near 19% of everything screened.
HT1080-NT tox = qHTS for induction of synthetic lethality in tumor cells producing 2HG: qHTS for the HT-1080-NT fibrosarcoma cell line; HT-1080-NT fibrosarcoma viability, CellTiter-Glo ATP luminescence, 48 h; Potency, µM (titrated, usually from 46.1 µM), inactives show top-dose activity, negative = less viability, most hits filed as cytotoxic; actives 1.6% (n = 360,000);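 further: NT is the 2HG producing partner of a matched IDH1 knockdown line; potency means the concentration at half of the fitted maximal effect; 0% = DMSO-treated cells and -100% = media-only wells without cells; nearly all actives have a fitted effect of over 55% in size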
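Read-out is CellTiter-Glo luminescence after 10 minutes at room temperature, following 48 hours' compound treatment of HT-1080-NT cells (750 cells/well, RPMI, 5% FBS, 37 degrees C).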
DT40 TDP1 no CPT = qHTS for Inhibitors of human tyrosyl-DNA phosphodiesterase 1 (TDP1): qHTS in cells in absence of CPT; DT40 Tdp1-/- hTDP1 cells, no CPT, ATP luminescence, 48 h; Potency, µM (highest dose often 46.2 µM), for inactives: at the highest dose activity change, negative = growth inhibition, actives largely listed as inhibitors; actives 15% (n = 420,000); further: potency means the concentration at half of the fitted maximal effect; nearly all actives have a fitted effect of over 55% in size
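Growth of hTDP1-complemented DT40 Tdp1-knockout cells is measured by ATP luminescence after at least 48 hr compound exposure at 37 °C, with DMSO substituting for the 20 nM CPT used in the parallel screen.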
HT1080 IDH1KD tx = qHTS for induction of synthetic lethality in tumor cells producing 2HG: qHTS for the HT-1080-IDH1KD cell line. actives 2% (n = 360,000). HT-1080 IDH1 knockdown viability, ATP luminescence, 48 h. Potency, µM (highest dose often 46.1 µM), for the others: top-dose activity, negative = toxicity, actives largely listed as cytotoxic. AID 686971, 2013;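 further: potency means the concentration at half of the fitted maximal effect; 0% = DMSO wells and -100% = cell-free medium wells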
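Using the IDH1-knockdown HT-1080 line run in the same batch and compound series as the NT line, viability after 48 h at 37 °C was determined by CellTiter-Glo luminescence and expressed as % activity.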
DT40 TDP1 CPT = qHTS for Inhibitors of human tyrosyl-DNA phosphodiesterase 1 (TDP1): qHTS in cells in presence of CPT. chicken DT40 Tdp1-/-;hTDP1 cells + 20 nM CPT, ATP luminescence, 48 h. Potency, µM (series often up to 46.2 µM), for the others: at the top dose activity change, negative = growth inhibition, hits mostly inhibitors. actives 12% (n = 420,000). AID 686979, 2013; further: potency means the concentration at half of the fitted maximal effect; nearly all actives have a fitted effect of over 55% in size
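Cell growth measured by CellTiter-Glo luminescence after a minimum 48 h, 37 C compound exposure with 20 nM CPT in Tdp1-knockout DT40 cells stably expressing hTDP1, seeded 400/well; qHTS titration format.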
IL1B secr inh = qHTS for Inhibitors of Inflammasome Signaling: IL-1-beta AlphaLISA Primary Screen. THP-1 LPS/ATP IL-1B secretion, AlphaLISA, 16 h; hits give low values. activity change, % at 57.5 µM. AID 743279, 2014. actives 4.7% (n = 360,000); in the data active means activity change below about -50%; inconclusive means mostly about -30% to -49%
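Secreted IL-1B measured by AlphaLISA bead assay after 16 h compound exposure of THP-1 cells; compounds (final up to 57.5 uM) added 1 h before LPS (250 ng/mL) and ATP (1.25 mM) stimulation; lower signal means less secretion.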
An asterisk follows results filed as active; ? = inconclusive; · = not tested or not shown; [ ] = another dose, or the depositor's remark. Unless noted, the call rests on the fitted dose curve; in most records, active means well fitted curve in the direction sought with a large enough effect; inconclusive means small, poorly fitted or top-dose-only effect, or another doubt; inactive means no such curve, though single readings can be large; an effect the other way counts as inactive or inconclusive. Unless noted, on the % scale 0 is the no-effect control and ±100 the full control effect.

SMILES	HT1080-NT tox	DT40 TDP1 no CPT	HT1080 IDH1KD tx	DT40 TDP1 CPT	IL1B secr inh
Cc1cccc2c1-c1sc(C(=O)Nc3cccnc3)cc1CO2	?	-17%	?	?	167
Cn1cc(CN2CCC(C(O)c3cccs3)CC2)c(-c2cccc(Cl)c2)n1 (configuration not stated)	-29%	-19%	?	5%	?
CN(C)CCN(C(=O)c1ccc2ccccc2c1)c1nc2cc3c(cc2s1)OCO3	-10%	23µM*	-5%	?	-5
O=S(=O)(Nc1ccccc1N1CCCCC1)c1ccc(Cl)s1	-11%	8.2µM*	-1%	10µM*	35
O=C(COC(=O)c1ccc(CO)cc1)Nc1ccc(OC(F)F)cc1	-3%	7%	5%	3%	1
O=C(C[n+]1ccccc1)c1ccc(O)c(O)c1	·	-14%	·	-27%	·
CCOc1cc(/C=C/c2cccc[n+]2C)ccc1OCC(=O)Nc1ccc(C)cc1	-1%	16µM*	-5%	21µM*	-71*
COC(=O)C(NC(=O)CCc1c(C)nc2c(c(C)nn2-c2ccccc2)c1C)C(C)C (configuration not stated)	0%	16µM*	-5%	16µM*	31
COc1ccc(F)c(CN(C)CC2CCCN(CCc3ccc(F)cc3)C2)c1 (configuration not stated)	?	16µM*	?	?	-58*
O=C(CCCOc1ccccc1)Nc1ccc(S(=O)(=O)Nc2ccccn2)cc1	3%	-1%	1%	4%	15
Cc1ccc(N=Nc2ccc(N)cc2C)c(S(N)(=O)=O)c1	?	-24%	12%	-22%	-8
COc1cc(CNc2ncnc3c2ncn3[C@H]2CN(Cc3ccc(Cl)cc3)C[C@@H](CO)O2)cc(OC)c1OC	-16%	16µM*	-17%	23µM*	36
Cc1nc2cc(-c3cccc(F)c3)nn2c(C)c1CCC(=O)NC(C)CCc1ccco1 (configuration not stated)	-7%	?	-23%	?	-14
Cc1cccc(NC(=O)Cn2ncc3c4ccccc4n(Cc4ccccc4)c3c2=O)c1C	·	23µM*	·	?	·
COc1ccc(C(CC(=O)Nc2ccc(F)c(Cl)c2)N2Cc3ccccc3C2=O)cc1OC (configuration not stated)	·	15µM*	·	?	·
CC(=O)N1c2ccc(S(=O)(=O)N3CCC(C(=O)NC4CCC(C)CC4)CC3)cc2CC1C (configuration not stated)	2%	-13%	5%	-24%	33
COc1cc(OC)c(S(=O)(=O)Nc2ccccc2N2CCCCC2)cc1NC(C)=O	-2%	-3%	0%	-2%	6
Cc1nc2nc(-c3cccs3)[nH]c2cc1Br	?	16µM*	?	?	?
O=C(CNC(=O)c1ccccc1Cl)N/N=C/c1ccc([N+](=O)[O-])s1	?	21µM*	23µM*	21µM*	-56*
NC(Cc1ccc(C(F)(F)F)cc1)c1csc(Nc2ccccn2)n1 (configuration not stated)	21µM*	?	?	?	-77*
CCOC(=O)C1CCN(Cc2ccc(OC)c(OCc3ccccc3)c2)CC1	-8%	18µM*	-3%	13µM*	5
CCC(=O)N(CCc1ccccc1)Cc1cc2cccc(C)c2[nH]c1=O	4%	?	7%	-17%	-10
CC(=O)c1ccc(N2CCN(C(=O)COc3ccc(F)cc3)CC2)c(F)c1	-5%	16µM*	-6%	?	-16
O=C(Nc1ccccc1)c1cc(-n2cnnc2)ccc1Cl	9%	16%	2%	-12%	5
C=CCOC(=O)C1=C(C)NC(SCC(=O)Nc2ccc(C)c(Cl)c2)=C(C#N)C1c1ccco1 (configuration not stated)	18µM*	29µM*	16µM*	?	-3
CN(CC(=O)Nc1ccc(Cl)c(Cl)c1)C(=O)/C=C/c1ccc(F)cc1	-2%	-25%	-20%	-9%	-1
COc1cc(NC(=S)NCCC(c2ccccc2)c2ccccc2)c(OC)cc1Cl	-7%	18µM*	0%	9.2µM*	0
